Screen size: about 370,000 compounds; about 6,800 (1.8%) were called active. The sample as a whole holds a higher share of actives than the screen did. A number with no mark means an inactive call.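 How the source made its calls: active means activation above a cutoff set at the mean of all screened compounds plus 3 SD (cut at about 10% in these data); inactive means the rest.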

The assay concerns Nuclear hormone receptor DAF-12 (Heterodera glycines), GAL4 fusion. Description: hgDAF-12 GAL4 fusion reporter activation – cell-based, luminescence, HEK293, UAS-luciferase, primary screen (AID 687014).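 Further: 0% = DMSO wells and 100% = sodium butyrate wells.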 The conditions noted are these: HEK293 GAL4-hgDAF12 UAS-luciferase reporter, agonist luminescence; at 6.8 µM; hits give high values; normalized to butyrate control. For orientation: A reporter such as luciferase makes a cellular process visible.
For `Cc1ccc(O)c(CCc2ccccc2)n1`, the activation was 1.33%.
`O=C(NCc1ccco1)C1CCCN(S(=O)(=O)c2ccc(Cl)s2)C1` (stereo not drawn): the activation is 2.01%.
For `Cc1ccc(C2=CCN(C)C(=O)N2c2ccc(Cl)cc2)cc1`, the activation is 7.34%.
The result for `Cc1ccnc(Nc2nc3ccccc3s2)n1` reads 21.9% (active); that for `CC(C)(C)OC(=O)NCc1cc(F)ccc1/C=C/S(=O)(=O)NCCc1ccccc1`, 0.64%; that for `CCOC(=O)/C=C/c1ccccc1O`, 2.77%.
The result for `Cc1nc2ccccc2n1C(=O)N1CCOCC1` reads 1.42%; that for `N#Cc1c(NC(=O)C2CCCO2)sc2c1CCCCC2` (stereo not drawn), 15.3% (active).
The figure for `O=[N+]([O-])c1ccc2c(c1)C(O)n1nc(-c3ccccc3)nc1S2` (stereo not drawn) is -1.58%; for `CC1CC(C)CN(CCCNC(=O)c2csc3c2CCCCC3)C1` (stereo not drawn) it is 1.68%.
Consider `O=C(CSC(=S)N1CCCCC1)c1c(F)cccc1F`, for which the activation was 16.9% (active).
The figure for `Cc1ccc(-c2nc(C3CCCN(S(=O)(=O)c4ccc(Br)s4)C3)no2)cc1` (stereo not drawn) is 1.98%; for `Cn1c(CNc2nc(-c3ccccc3)cs2)nnc1SCC(=O)c1ccccc1` it is -0.81%.
The result for `COc1ccc(NC2=CC(=S)NC(C)(C)C2)cc1` reads 1.03%; that for `CC1CCCC(C)N1C(=O)CSc1nnnn1C1CCCC1` (stereo not drawn), 3.93%; that for `COc1ccc(Nc2nc(-c3ccccc3)cs2)cc1`, 22.4% (active).
The figure for `Cc1ccc(/C=N/NC(=O)c2sccc2OCc2ccc(F)cc2)cc1` is 3.63%.
As for `O=C(Nc1ccc(F)cc1)C(CCc1ccccc1)N1CCN(CC(=O)N2CCCC2)CC1` (stereo not drawn), the activation is -2.94%.
The figure for `CNC(=O)C1CCN(S(=O)(=O)c2c(C)noc2/C=C/c2cccc(C)c2)CC1` is 1.09%.
Consider `Cc1ccc(C(=O)Nc2ncccc2C)cc1S(=O)(=O)N1CCOCC1`, for which the activation is 1.72%.
The result for `CC(Sc1nc2cc(Cl)ccc2s1)C(=O)Nc1ccc2c(c1)OCO2` (stereo not drawn) reads 7.08%.
As for `CC1CCN(C(=O)c2ccc3c(=O)n4c(nc3c2)CCCCC4)CC1`, the activation is 1.69%.
In the case of `COc1ccc(SSc2ccc(OC)cc2C(=O)O)c(C(=O)O)c1`, the activation is -1.26%.
Take `CC(C)Oc1ccc(C(=O)NCC(=O)Nc2ccc3c(c2)CCC3)cc1`: the activation is 2.22%.
Regarding `CCN(C(=O)CSc1ncnc2c1cnn2-c1ccccc1)C1CCS(=O)(=O)C1` (stereo not drawn), the activation was 1.12%.
With `Cc1cc(C)n2ncc(C(=O)Nc3ccc4c(c3)OCCO4)c2n1`, the activation was 4.4%.
The result for `CCc1ccc(NC(=O)Cn2nnc(C(=O)NCc3ccc4c(c3)OCO4)c2N)cc1` reads -0.22%; that for `NC(=O)c1ccccc1N=Cc1ccc2ccccc2c1`, 14.3% (active); that for `O=C(COCc1cc(-c2ccc3c(c2)OCO3)on1)N1CCN(c2cccc(Cl)c2)CC1`, 1.17%.
For the molecule `Cc1ccccc1NC(=O)COC(=O)c1ccc(Sc2ncn[nH]2)c([N+](=O)[O-])c1`, the activation was 1.49%.
The figure for `Cc1cc(NC(=O)CSc2nnnn2-c2ccc(F)cc2)no1` is 1.39%.
The figure for `COc1ccc(Nc2ncc(F)c(N3CCOCC3)n2)cc1` is 18.6% (active); for `COC(=O)c1ccc(NC(=S)Nc2cccc(C)n2)cc1` it is 1.63%.
`O=S(=O)(Nc1ccccc1Cl)c1cccc2nsnc12`: the activation was -1.42%.
The figure for `CCN(c1cccc(C)c1)S(=O)(=O)c1ccc(-c2coc(C)n2)cc1` is -2.39%; for `COc1ccc(/C(N)=N/OC(=O)Cc2ccccc2)cc1` it is 11.7% (active).
The figure for `CN(CCNC(=O)c1cc2c(-c3ccccc3F)nn(C)c2s1)C1CCCCC1` is 4.97%.
Take `Cc1ccnc(-n2sc3ccccc3c2=O)n1`: the activation was 4.36%.
In the case of `CCOC(=O)c1cccnc1NC(=O)c1ccncc1`, the activation is 2.56%.
The figure for `Cc1cccc(C(=O)Nc2c(-c3ccc(F)cc3)nc3ncccn23)c1` is -2.47%.
The result for `Fc1ccccc1-c1cc2cc3c(cc2cn1)OCO3` reads 16.3% (active); that for `COc1ccc(C(=O)N/N=C(\C)CC(=O)Nc2ccc(Cl)cn2)cc1`, 0.32%; that for `COC(=O)C1CN(CC(C)C)CCS(=O)(=O)N1Cc1ccc(C)cc1` (stereo not drawn), -0.71%.
For the molecule `N#CCSc1nc2ccc(N3CCOCC3)cc2c(=O)n1CCc1ccccc1`, the activation is -1.34%.
The result for `O=c1c(-c2ccccc2)coc2cc(O)ccc12` reads 11.4% (active); that for `O=C(CSc1nc2ccccc2o1)N/N=C/c1ccccc1C(=O)O`, 1.68%.
As to `Cc1ccccc1CN1CCCCC(NC(=O)c2cccc(C#N)c2)C1=O` (stereo not drawn), the activation was -2.73%.
On to `CCCN1C(=O)c2[nH]nc(-c3ccccc3)c2C1c1ccccc1` (stereo not drawn), for which the activation is -0.37%.
The result for `CCc1ccc(C2=CC(=O)CC(C)(C)C2=O)cc1` reads -0.49%; that for `Cc1ccc(Oc2nc3ccccc3n3c(C)nnc23)cc1`, 1.53%; that for `CC(=O)Nc1ccc(-c2nc3ccccc3o2)cc1`, 14.1% (active).
On to `COc1ccc(C(=O)C2CCCN(C(=O)c3cc(C)on3)C2)cc1F` (stereo not drawn), for which the activation was -1.33%.
The result for `Cc1ccc(C(=O)NNc2ncnc3ccccc23)cc1` reads 16% (active); that for `Cc1ccccc1CC1(CO)CCCN(C(=O)c2cc(-c3ccccc3)no2)C1` (stereo not drawn), -2.47%; that for `COC(=O)[C@]12C[C@H](CC(=O)NCCCCc3ccccc3)C(=O)N(Cc3ccc4c(c3)OCO4)C1=C[C@H](C(C)(C)C)O[C@@H]2C`, 0.98%.
Take `O=C(OC12CCCN(C1)/C(=C/c1ccccc1)C2)c1ccco1` (stereo not drawn): the activation is -2.49%.
As for `CC(C)CNS(=O)(=O)CC1NCCc2ccccc21` (stereo not drawn), the activation was -0.34%.
For the molecule `C/C(=N/NC(=O)c1ccn(C)n1)c1ccncc1`, the activation is 7.12%.
`CN(C)/C=C(\C#N)C(=O)c1cccnc1Oc1cccc(F)c1`: the activation is -0.67%.
The result for `CCc1ccc(CN2C(=O)c3ccccc3C2C(=O)NCC2CCCO2)cc1` (stereo not drawn) reads 0.15%; that for `Cc1sc(NC(=O)c2ccc3ncsc3c2)c(C(N)=O)c1C`, 8.75%.
The figure for `CC(=O)c1ccc(N2CCN(CC(O)c3ccccc3)CC2)cc1` (stereo not drawn) is -0.45%.
With `O=C(Nc1ccc2ccccc2c1[N+](=O)[O-])c1ccccc1`, the activation is 15.2% (active).
Turning to `CN(CCO)c1ccc(/C=N/Nc2nncc3ccccc23)cc1`, the activation was 10.7% (active).
The result for `COc1ccc(NC(=O)COC(=O)c2ccncc2)c(OC)c1` reads -1.12%; that for `COc1ccc(CNS(=O)(=O)c2cc(Br)ccc2Br)cc1`, 1.03%.
The figure for `C=CCN1[C@@H](Cc2ccccc2)COc2cccc(N3CCSCC3)c2S1(=O)=O` is 3.43%; for `Nc1[nH]c(C(=O)c2ccccc2)c(-c2ccncc2)c1C(=O)NCc1cccc2ccccc12` it is -0.47%.
The figure for `COc1ccc(NC(=O)Nc2ccc3nsnc3c2)cc1` is 15.7% (active).
`N#Cc1c(N)nc2c(c1N)CC(C(F)(F)F)O2` (stereo not drawn): the activation is 2.74%.
The result for `c1csc(-c2nc(-c3ccncc3)no2)c1` reads 10.9% (active); that for `COc1ccc(-n2c(COc3ccc(C)cc3)nnc2SCC(=O)Nc2ccc(Oc3ccccc3)cc2)cc1`, 3.51%; that for `Cc1ccc(N2C(=O)c3ccccc3C2(O)c2ncc[nH]2)cc1` (stereo not drawn), 0.14%.
As for `O=C(CCSc1ccccc1)N1CCN(c2ccccc2F)CC1`, the activation was 14.2% (active).
Consider `Cn1c(-c2ccc(C(=O)c3ccccc3)s2)nc2ccccc21`, for which the activation was 13.5% (active).
Regarding `CN(C)CC(=O)N[C@@H]1C[C@@H]2O[C@H](CO)CC[C@@H]2O[C@@H]1CCc1ccc(C#Cc2ccccc2)cc1`, the activation is -6.4%.
Consider `Cc1cccc(NC(=O)Nc2ccc3c(c2)OCO3)n1`, for which the activation is 14.2% (active).
The result for `N#Cc1ccc(OCC(=O)Nc2nc(-c3ccccn3)cs2)cc1` reads -6.22%; that for `COc1ccc(C(C)(NC(C)=O)c2nc(-c3ccc(S(C)(=O)=O)cc3)cs2)cc1` (stereo not drawn), -0.04%; that for `CC(c1ccccn1)N(CCN(C)C)C(=S)Nc1ccccc1F` (stereo not drawn), 0.46%.
The result for `COc1ccccc1C(=O)N1O[C@]23C=C[C@]14C[C@@H](O)CC[C@]4(C)C2CC[C@]1(C)[C@@H]([C@H](C)/C=C/[C@H](C)C(C)C)CC[C@H]13` (stereo partly drawn) reads -1.48%.
The result for `NC(=O)c1c(NC(=O)c2ccccc2)sc2c1CCCC2` reads 13.5% (active).
As to `COC(=O)C[C@@H]1CC[C@@H]2[C@@H](COc3ccc(NC(=O)Nc4ccc(F)c(F)c4)cc3C(=O)N2C)O1`, the activation is 0.28%.
The result for `CC(=O)c1ccc(NC(=O)c2cc(-c3cccs3)on2)cc1` reads 1.57%; that for `Cc1cccc(OCC(=O)Nc2ccccc2F)c1`, 11.4% (active); that for `C[C@H](C(=O)N(C)c1ccccc1)[C@@H](O)c1ccc(Cl)cc1`, 1.73%.
The figure for `CCN(CC)S(=O)(=O)c1cccc(NC(=O)c2ccc(S(=O)(=O)N3CCCC3)cc2)c1` is -4.53%.
As to `O=C(NC1CCCC1)C1CSCCS(=O)(=O)N1Cc1ccccc1` (stereo not drawn), the activation is 2.17%.
The figure for `Cc1cc(C)c(C#N)c(SCC(=O)NN2CC(=O)N(c3ccccc3F)CC2=O)n1` is -2.6%; for `O=C(CSc1nc2ccccc2n1Cc1ccccc1Cl)N/N=C\c1c[nH]c2ccccc12` it is 0.95%.
The figure for `COc1ccc(NC(=O)N(C)C[C@@H]2OCCCC[C@@H](C)Oc3ccc(NC(=O)NC4CCCCC4)cc3C(=O)N([C@H](C)CO)C[C@@H]2C)cc1` is 2.86%.
Turning to `CC1(C)OC(=O)C2=C(CC(CCc3ccccc3)OC2c2ccc(Cl)cc2)O1` (stereo not drawn), the activation is 3.41%.
On to `CN(C)C(=O)N1CCN(C(=O)[C@@H](Cc2ccccc2)NC(=O)[C@H]2O[C@@H](n3ccc(N)nc3=O)[C@H](O)[C@@H]2O)CC1`, for which the activation is 1.19%.
